Eya2 phos inh = Eya2 (human) phosphatase inhibition | O00167 | recombinant Eya2, OMFP fluorescence dephosphorylation (OMFP is methylfluorescein phosphate) | Potency, µM (series often up to 76.9 µM), most hits filed as inhibitors | actives 0.006% (n = 330,000) | AID 488837
Target sequence (O00167 whole entry, looked up): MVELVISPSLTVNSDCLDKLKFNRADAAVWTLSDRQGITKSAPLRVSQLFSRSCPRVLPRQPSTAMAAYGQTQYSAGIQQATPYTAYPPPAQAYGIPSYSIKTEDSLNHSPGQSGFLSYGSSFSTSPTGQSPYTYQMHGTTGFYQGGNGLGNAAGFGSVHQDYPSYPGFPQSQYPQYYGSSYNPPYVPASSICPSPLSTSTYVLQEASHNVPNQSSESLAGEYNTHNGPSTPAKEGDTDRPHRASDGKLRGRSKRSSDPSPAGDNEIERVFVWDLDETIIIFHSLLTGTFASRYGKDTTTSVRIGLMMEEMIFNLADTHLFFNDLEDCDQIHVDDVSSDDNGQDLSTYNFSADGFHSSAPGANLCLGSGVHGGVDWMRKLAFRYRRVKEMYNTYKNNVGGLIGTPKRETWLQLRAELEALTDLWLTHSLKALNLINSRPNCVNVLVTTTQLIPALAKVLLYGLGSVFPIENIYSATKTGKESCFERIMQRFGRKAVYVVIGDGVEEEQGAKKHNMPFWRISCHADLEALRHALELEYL
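Eya2 (0.2 uM) preincubated 10 min at ambient with compound, then OMFP substrate added at 50 uM; 10 min reaction in 50 mM HEPES pH 7.5, 50 mM NaCl, 5 uM MgCl2, 0.05% BSA, 1 mM DTT. Fluorescence read at Ex 485/Em 525 nm.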
USP2a block = blocks human ubiquitin-specific protease USP2a; O75604; USP2 core, Ub-CHOP2 coupled fluorogenic reporter, 485/531; Potency, µM (highest dose often 38.3 µM), actives largely listed as inhibitors; actives 0.01% (n = 330,000); AID 463254
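USP2 core (10nM final) preincubated 30min RT with compound in 20mM Tris-HCl pH 8.0, 2mM CaCl2, 2mM beta-mercaptoethanol, 0.05% CHAPS; 25nM Ub-CHOP2 plus 25nM reporter substrate added, fluorescence (Ex485/Em531) read after 60min.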
a7 integrin act = activators of alpha7 integrin expression for muscular dystrophy; alpha7betagal myoblasts, beta-gal FDG fluorescence, 48 h; Potency, µM (doses to about 38.3 µM), most hits filed as activators; actives 0.064% (n = 350,000); AID 624291; further: nearly all actives have a fitted effect of over 60% in size
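Alpha7betagal+/- myoblasts (passage 13) were plated 16-24 hr, then exposed to compounds (1:260 dilution of DMSO stock) for 48 hours at 37C. After MPER lysis, β-galactosidase reporter activity was read as FDG fluorescence (ex 480/em 540) after 30 minutes.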
ClpP mod = qHTS Assay for Activators of ClpP; ATP-dependent Clp protease proteolytic subunit (Bacillus subtilis (strain 168)), P80244; purified B. subtilis ClpP, FRET peptide cleavage, 20 min; Potency, µM (top dose mostly 57.5 µM); actives 1.9% (n = 340,000); active means well fitted falling curve with a large enough effect; inconclusive means small, poorly fitted or top-dose-only effect; inactive means no such curve, though single readings can be large or run the other way; further: the source files actives as falling curves though it sought activators and does not explain the sign; nearly all actives have a fitted effect of over 65% in size
Target sequence (P80244 whole entry, looked up): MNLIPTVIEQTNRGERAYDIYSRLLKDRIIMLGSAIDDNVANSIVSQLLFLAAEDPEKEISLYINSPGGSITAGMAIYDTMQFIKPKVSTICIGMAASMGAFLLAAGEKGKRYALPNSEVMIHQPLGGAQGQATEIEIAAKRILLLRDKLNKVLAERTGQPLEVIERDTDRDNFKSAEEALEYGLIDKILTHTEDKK
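FRET quenching reversal measured ClpP activation: 10 microg/mL B. subtilis ClpP at pH 8 with the FRET-FV decapeptide, read at 430 nm after 320 nm excitation. The 20-min minus 0-min signal was scaled between DMSO/no-enzyme wells and ADEP (5.8 microM final).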
Mm-Cpn inhibitor = blocks the Methanococcus maripaludis chaperonin Mm-Cpn; AID 504842; Potency, µM (doses to about 76.9 µM), usual class: inhibitors; actives 0.031% (n = 330,000); purified Mm-Cpn ATPase, ADP Transcreener TR-FRET; further: nearly all actives have a fitted effect of over 80% in size
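Inhibition of chaperonin ATP hydrolysis is measured as reduced ADP production, detected by competitive TR-FRET in which signal falls with ADP. Final enzyme 25 nM and ATP 10 uM, reacted 30 min at 37°C.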
p53 reactivation = restores transcriptional activity of mutant p53. Potency, µM (titrated, usually from 92.2 µM), usual class: activators. actives 0.063% (n = 320,000). H1299 p53-A138V BP100-luciferase reporter, luminescence, 24 h; further: nearly all actives have a fitted effect of over 45% in size
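p53-null H1299 cells stably carrying temperature-sensitive p53-A138V and a BP100-luciferase reporter were pinned with compounds (4-point, 1:5 series) and held 24 hrs at 37 deg C. Luminescence was read 10 min after detection reagent.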
Hits are given with their value; ! = a repeat was not active; [ ] = remark or other dose. This excerpt belongs to a sample that is enriched for hits. Unless noted, the call rests on the fitted dose curve; in most records, active means well fitted curve in the direction sought with a large enough effect; inconclusive means small, poorly fitted or top-dose-only effect, or another doubt; inactive means no such curve, though single readings can be large; an effect the other way counts as inactive or inconclusive.

How did COCc1cc(=O)n2[nH]c(-c3cccc(Br)c3)cc2n1 do in these assays?
Eya2 phos inh: inactive; USP2a block: inactive; a7 integrin act: inactive; ClpP mod: inconclusive; Mm-Cpn inhibitor: inactive; p53 reactivation: inconclusive

What do the screens show for `CN(C)C(=O)c1c(-c2ccccc2)oc2ccc(O)cc12`?
Eya2 phos inh: inactive; USP2a block: inactive; a7 integrin act: inactive; ClpP mod: 20µM; Mm-Cpn inhibitor: inactive; p53 reactivation: inactive

What do the screens show for `c1ccc(C(NCc2cccnc2)(c2ccccc2)c2ccccc2)cc1`?
Eya2 phos inh: inactive

Results for Cc1ccc2oc(-c3ccccc3)nc2c1 ?
Eya2 phos inh: inactive; USP2a block: inactive; a7 integrin act: inactive; ClpP mod: 14µM; Mm-Cpn inhibitor: inactive; p53 reactivation: inconclusive

How did CCN(CC)S(=O)(=O)c1ccc2c(c1)c(=O)c(C(=O)N1CCN(c3ccc(F)cc3)CC1)cn2C do in these assays?
ClpP mod: inactive

What do the screens show for `CCOC(=O)c1ccc(N2CCN(c3ccccc3F)CC2)c(NC(=O)Nc2cccc(OC)c2)c1`?
Eya2 phos inh: inactive; USP2a block: inactive; a7 integrin act: inactive; ClpP mod: 25.1µM; Mm-Cpn inhibitor: inactive; p53 reactivation: inactive

Results for Cc1nc2scc(C)n2c(=O)c1S(=O)(=O)NCCc1ccccc1 ?
Eya2 phos inh: inactive; USP2a block: inactive; a7 integrin act: inactive; ClpP mod: inactive; Mm-Cpn inhibitor: inactive; p53 reactivation: inactive

How did COc1ccc(-c2c(C)nn3c(C(F)(F)F)cc(-c4ccc(C)cc4)nc23)cc1 do in these assays?
ClpP mod: inactive

How did CCc1ccccc1OCCSc1nnc(-c2cc(OC)c(OC)c(OC)c2)o1 do in these assays?
ClpP mod: 25µM

Results for Cc1ccc(S(=O)(=O)NCCC(=O)N2CCC(Cc3ccccc3)CC2)cc1 ?
Eya2 phos inh: inactive; USP2a block: inactive; a7 integrin act: inactive; ClpP mod: inactive; Mm-Cpn inhibitor: inactive; p53 reactivation: inactive

What do the screens show for `C=CCNc1nc(NC2CCN(C)CC2)c2cc(OC)c(OC)cc2n1`?
ClpP mod: inactive

How did Nc1nc(-c2cccnc2)nn1S(=O)(=O)c1ccccc1 do in these assays?
a7 integrin act: inactive; ClpP mod: 35µM

Results for CC(C)(C)c1ccc(C(=O)C[n+]2ccccc2Cl)cc1 ?
ClpP mod: inactive

Results for CCCc1cc(=O)n2[nH]c(-c3ccccc3)cc2n1 ?
Eya2 phos inh: inactive; USP2a block: inactive; a7 integrin act: inactive; ClpP mod: 22.4µM; Mm-Cpn inhibitor: inactive; p53 reactivation: inconclusive

What do the screens show for `Cc1cccc(C=Nc2ccc3c(c2)oc2ccccc23)c1O`?
Eya2 phos inh: inactive; USP2a block: inactive; a7 integrin act: inactive; ClpP mod: 31.6µM; Mm-Cpn inhibitor: inactive; p53 reactivation: inconclusive

What do the screens show for `COC(=O)Cc1[nH]nc2c1C(c1cccc(OC)c1OC)C(C#N)=C(N)O2` (centres undefined)?
Eya2 phos inh: inactive; USP2a block: inactive; a7 integrin act: inactive; ClpP mod: 28µM; Mm-Cpn inhibitor: inactive; p53 reactivation: inactive

What do the screens show for `COc1ccc(CNc2ncnc3c2c(-c2ccccc2)cn3-c2ccccc2)cc1`?
ClpP mod: 25.1µM

How did COc1cccc(NC(=O)CN2CCN(S(=O)(=O)c3ccc(F)cc3)CC2)c1 do in these assays?
Eya2 phos inh: inactive; USP2a block: inactive; a7 integrin act: inactive; ClpP mod: inactive; Mm-Cpn inhibitor: inactive; p53 reactivation: inactive

How did Clc1nc(NCc2ccco2)c2[nH]cnc2n1 do in these assays?
ClpP mod: inactive

What do the screens show for `Cc1ccc2nccnc2c1`?
ClpP mod: inactive

What do the screens show for `COc1ccccc1C(=O)OCC(=O)Nc1ccc(N2CCCCC2)cc1`?
ClpP mod: inactive

What do the screens show for `Fc1ccc(-n2ncc3c(Nc4cccc(Cl)c4)ncnc32)cc1`?
ClpP mod: inactive

How did O=C(CSC1=NCCS1)N1N=C(c2cccs2)CC1c1ccc(F)cc1 (centres undefined) do in these assays?
a7 integrin act: inactive; ClpP mod: inactive

How did Cc1cccc(-n2ncc3c(NCc4ccccc4)ncnc32)c1 do in these assays?
Eya2 phos inh: inactive; USP2a block: inactive; a7 integrin act: inactive; ClpP mod: inactive; Mm-Cpn inhibitor: inactive; p53 reactivation: inactive

How did CCN(C(=O)CSc1nc2ccccc2n1CC(=O)Nc1ccccc1C)c1ccccc1 do in these assays?
ClpP mod: inactive

Results for COc1cc(-c2nnc(-c3cc(OC)c(OC)c(OC)c3)o2)cc(OC)c1OC ?
Eya2 phos inh: inactive; USP2a block: inactive; a7 integrin act: inactive; ClpP mod: 25µM; Mm-Cpn inhibitor: inactive; p53 reactivation: inactive

How did COc1ccc(C2C(C#N)=C(C)NC3=C2C(=O)CC(C)(C)C3)cc1 (centres undefined) do in these assays?
Eya2 phos inh: inactive; USP2a block: inactive; a7 integrin act: inactive; ClpP mod: 28.2µM; Mm-Cpn inhibitor: inactive; p53 reactivation: inactive

How did CC(C)c1nc2oc3c(=O)[nH]cnc3c2c2c1CCC2 do in these assays?
Eya2 phos inh: inactive; USP2a block: inactive; a7 integrin act: inactive; ClpP mod: 13µM; Mm-Cpn inhibitor: inactive; p53 reactivation: inactive

Results for COc1ccc2nc(SCc3cccc(C)c3)nc(C)c2c1 ?
Eya2 phos inh: inactive; USP2a block: inactive; a7 integrin act: inactive; ClpP mod: 25.1µM; Mm-Cpn inhibitor: inactive; p53 reactivation: inconclusive

Results for CCOC(=O)c1cc2c(=O)n3ccccc3nc2n(CCOC)c1=NC(=O)C(C)(C)C ?
Eya2 phos inh: inactive; USP2a block: inactive; a7 integrin act: inactive; ClpP mod: 17.8µM; Mm-Cpn inhibitor: inactive; p53 reactivation: inactive

Results for OCCOCCNc1ncnc2c1cnn2-c1ccc(Cl)cc1 ?
Eya2 phos inh: inconclusive; USP2a block: inactive; a7 integrin act: inactive; ClpP mod: 32µM; Mm-Cpn inhibitor: inactive; p53 reactivation: inactive

Results for O=C(N/N=C/c1sc2ccccc2c1O)c1ccccc1 ?
Eya2 phos inh: inactive; USP2a block: inactive; a7 integrin act: inactive; ClpP mod: inactive; Mm-Cpn inhibitor: inactive; p53 reactivation: 14µM

Screens deposited in PubChem BioAssay by National Center for Advancing Translational Sciences (NCATS).
